Test results as given in the supplement of paper PMC7366291.
Counter-ions that a name gives are not always drawn. ± gives the standard deviation or the standard deviation of the averaged measurements.

Key:
Conditions in all cases: 25 µM; exposure: 24-48 hpf
[1] = test system: Danio rerio Tg(wt1b:EGFP) embryo, pronephros; assay: glomerular separation, fold change vs DMSO control; higher = glomeruli further apart (abnormal)
How it was run: (§1)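 Dechorionated Tg(wt1b:EGFP) zebrafish embryos were treated with 25 μM compound in 0.5% DMSO, in HEPES-buffered E3 with 0.003% PTU, from 24 to 48 hpf at 28.5°C. On maximum projections of dorsal pronephros images, 16 hand-placed reference points in Fiji gave distances and angles, and values more than 2 SD from the feature mean were left out. Results are fold changes over the mean of same-day DMSO-treated embryos.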

[2] = test system: Danio rerio Tg(wt1b:EGFP) embryo, pronephros; assay: glomerular width (mean of left and right), fold change vs DMSO control; higher = wider glomerulus
How it was run: as §1

[3] = test system: Danio rerio Tg(wt1b:EGFP) embryo, pronephros; assay: pronephric angle neck segment to proximal convoluted tubule (mean of left and right), fold change vs DMSO control; higher = larger pronephric angle
How it was run: as §1

[4] = test system: Danio rerio Tg(wt1b:EGFP) embryo, pronephros; assay: fraction of imaged embryos annotated as normal kidney; higher = less nephrotoxic; extreme values may be limits of the assay
How it was run: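 Embryos of the Tg(wt1b:EGFP) zebrafish line were dechorionated and held in 12-well plates with 25 μM compound in 0.5% DMSO and 5 mM HEPES-buffered E3 containing 0.003% PTU, from 24 to 48 hpf at 28.5°C. Larvae were then anaesthetised with tricaine, set dorsal side up in agarose-filled 96-well plates, and their pronephroi imaged by widefield fluorescence at 470 nm over 10 z-slices. Each value is the fraction of embryos per treatment placed in the normal-kidney category after manual annotation of maximum projections.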

Structure (SMILES) | glomerular separation [1] | glomerular width [2] | pronephric angle neck segment [3] | fraction of imaged embryos annotated as normal kidney [4]
CCOc1ccc2nc(S(N)(=O)=O)sc2c1 [Ethoxzolamide] | 2.05 ± 1.5 | 1.08 ± 0.0034 | 1.2306 ± 0.00079 | –
CCOC(=O)OC(C)OC1=C(C(=O)Nc2ccccn2)N(C)S(=O)(=O)c2ccccc21 (centres undefined) [Ampiroxicam] | 0.796 ± 0.29 | 1.1 ± 0.027 | 0.963 ± 0.018 | 1
COc1ccc(CC(C)NCC(O)c2ccc(O)c(NC=O)c2)cc1 (centres undefined) [Formoterol fumarate] | 0.928 ± 0.31 | 0.97 ± 0.051 | 1.05 ± 0.034 | 0.917
Nc1ccn([C@@H]2CS[C@H](CO)O2)c(=O)n1 [Lamivudine] | 0.982 ± 0.27 | 0.984 ± 0.042 | 0.987 ± 0.031 | 0.667
CC(C)(Sc1cc(C(C)(C)C)c(O)c(C(C)(C)C)c1)Sc1cc(C(C)(C)C)c(O)c(C(C)(C)C)c1 [Probucol] | 0.815 ± 0.18 | 0.925 ± 0.06 | 0.928 ± 0.023 | 1
O=C(CCNNC(=O)c1ccncc1)NCc1ccccc1 [Nialamide] | 1.06 ± 0.4 | 0.97 ± 0.056 | 0.99 ± 0.061 | 0.583
CC(C)CN(C[C@@H](O)[C@H](Cc1ccccc1)NC(=O)O[C@H]1CO[C@H]2OCC[C@H]21)S(=O)(=O)c1ccc(N)cc1 [Darunavir] | 1.16 ± 0.42 | 0.976 ± 0.018 | 0.9599 ± 0.0035 | –
CC(C)(S)C(N)C(=O)O (racemic) [D,L-Penicillamine] | 1.31 ± 0.71 | 1.03 ± 0.015 | 0.996 ± 0.025 | 0.583
C/C(=C\C(=O)OCCCCCCCCC(=O)O)C[C@@H]1OC[C@H](C[C@@H]2O[C@H]2[C@@H](C)[C@H](C)O)[C@@H](O)[C@H]1O [Mupirocin] | 0.88 ± 0.41 | 1.01 ± 0.013 | 0.985 ± 0.046 | 0.75
COC(=O)C1=C(C)NC(C)=C(C(=O)OC(C)C)C1c1cccc2nonc12 (centres undefined) [Isradipine] | 4.38 ± 1.4 | 0.666 ± 0.037 | 1.007 ± 0.0069 | 0
NC(=O)C(c1ccccc1)(c1ccccc1)[C@@H]1CCN(CCc2ccc3c(c2)CCO3)C1 [Darifenacin hydrobromide] | 0.963 ± 0.39 | 1.09 ± 0.019 | 1 ± 0.029 | –
CC1(C)[C@H](C(=O)O)N2C(=O)C[C@H]2S1(=O)=O [Sulbactam] | 0.653 ± 0.18 | 1.07 ± 0.04 | 0.952 ± 0.039 | –
CC(=O)N(CC(C)C(=O)O)c1c(I)cc(I)c(N)c1I (centres undefined) [Iocetamic acid] | 0.546 ± 0.25 | 0.974 ± 0.011 | 0.986 ± 0.024 | 0.917
O=C(O)c1cc(-c2ccc(F)cc2F)ccc1O [Diflunisal] | 4.51 ± 2.5 | 0.881 ± 0.022 | 1.69 ± 0.17 | 0.0833
Cc1ccnc2c1NC(=O)c1cccnc1N2C1CC1 [Nevirapine] | 1.13 ± 0.48 | 1.02 ± 0.016 | 1.03 ± 0.048 | 0.917
COc1ccccc1N1CCN(CCCCNC(=O)c2ccc3ccccc3c2)CC1 | 0.691 ± 0.17 | 1.02 ± 0.049 | 0.969 ± 0.018 | 0.917
C[C@]12CC[C@@H]3c4ccc(O)cc4C[C@@H](CCCCCCCCC[S+]([O-])CCCC(F)(F)C(F)(F)F)[C@H]3[C@@H]1CC[C@@H]2O (some centres undefined) [Fulvestrant] | 1.22 ± 0.45 | 0.963 ± 0.037 | 0.874 ± 0.065 | 0.833
CC1CCc2cc(F)cc3c(=O)c(C(=O)O)cn1c23 (centres undefined) [Flumequine] | 2.57 ± 1.2 | 1.05 ± 0.023 | 1.15 ± 0.046 | 0.583
CCN[C@H]1CN(CCCOC)S(=O)(=O)c2sc(S(N)(=O)=O)cc21 [Brinzolamide] | 1.47 ± 0.71 | 1.053 ± 0.0011 | 1.1 ± 0.069 | 0.5

Structure (SMILES) | glomerular separation [1] | glomerular width [2] | pronephric angle neck segment [3] | fraction of imaged embryos annotated as normal kidney [4]
CC[N+](C)(CC)CCC[n+]1c(-c2ccccc2)c2cc(N)ccc2c2ccc(N)cc21 [Propidium iodide] | 0.946 ± 0.41 | 1.16 ± 0.087 | 0.959 ± 0.036 | 0.727
CC(=O)O[C@@]12CO[C@@H]1C[C@H](O)[C@@]1(C)C(=O)[C@H](O)C3=C(C)[C@@H](OC(=O)[C@H](O)[C@@H](NC(=O)OC(C)(C)C)c4ccccc4)C[C@@](O)([C@@H](OC(=O)c4ccccc4)[C@H]21)C3(C)C [Docetaxel] | 1.11 ± 0.48 | 0.978 ± 0.051 | 1.007 ± 0.0081 | 0.917
CC(COc1ccccc1)N(CCCl)Cc1ccccc1 (centres undefined) [Phenoxybenzamine hydrochloride] | 1.05 ± 0.59 | 0.834 ± 0.03 | 1.15 ± 0.036 | 0.583
CCn1cc(C(=O)O)c(=O)c2cc(F)c(N3CCNC(C)C3)c(F)c21 (centres undefined) [Lomefloxacin hydrochloride] | 1.54 ± 1.1 | 0.974 ± 0.12 | 1.12 ± 0.037 | 0.5
Nc1ccc(S(=O)(=O)Nc2ccnn2-c2ccccc2)cc1 [Sulfaphenazole] | 1.06 ± 0.3 | 1.022 ± 0.0084 | 1.02 ± 0.024 | 0.917
CCCN(CCC)CCc1cccc2c1CC(=O)N2 [Ropinirole hydrochloride] | 1.34 ± 0.63 | 0.908 ± 0.044 | 0.991 ± 0.037 | 0.75
NS(=O)(=O)c1cc2c(cc1C(F)(F)F)NC(Cc1ccccc1)NS2(=O)=O (centres undefined) [Bendroflumethiazide] | 1.15 ± 0.68 | 0.896 ± 0.043 | 1.09 ± 0.083 | 0.875
COC(=O)Nc1nc2cc(C(=O)c3ccc(F)cc3)ccc2[nH]1 [Flubendazol] | 1.81 ± 0.69 | 0.934 ± 0.034 | 1.11 ± 0.15 | 0.833
CC(C)(C)NC[C@H](O)c1ccc(O)c(CO)c1 [Levalbuterol hydrochloride] | 0.811 ± 0.27 | 1.07 ± 0.031 | 0.998 ± 0.031 | 0.917
CC1(C)S[C@@H]2[C@H](NC(=O)Cc3ccccc3)C(=O)N2[C@H]1C(=O)O [Benzathine benzylpenicillin] | 0.907 ± 0.35 | 1.06 ± 0.074 | 0.951 ± 0.019 | 1
c1ccc([C@H]2CN3CCSC3=N2)cc1 [Levamisole hydrochloride] | 0.699 ± 0.16 | 1.08 ± 0.018 | 0.979 ± 0.016 | 0.917
O=c1[nH]cc(F)c(=O)[nH]1 [5-fluorouracil] | 0.802 ± 0.22 | 1.02 ± 0.042 | 1.024 ± 0.0061 | 0.75
Cc1ccc(-c2cc(C(F)(F)F)nn2-c2ccc(S(N)(=O)=O)cc2)cc1 [Celecoxib] | 0.968 ± 0.38 | 0.913 ± 0.059 | 1.06 ± 0.014 | 0.833
CCCN(CCC)S(=O)(=O)c1ccc(C(=O)O)cc1 [Probenecid] | 1.41 ± 0.61 | 0.907 ± 0.091 | 0.915 ± 0.028 | 0.833
CC(=O)OCC(=O)[C@@]1(O)CC[C@H]2[C@@H]3CCC4=CC(=O)CC[C@]4(C)[C@@]3(F)[C@@H](O)C[C@@]21C [Fludrocortisone acetate] | 1.6 ± 0.63 | 1.23 ± 0.023 | 1.18 ± 0.16 | 0.583
O=C(O)c1cn(C2CC2)c2cc(N3CCNCC3)c(F)cc2c1=O [Ciprofloxacin hydrochloride monohydrate] | 0.914 ± 0.36 | 0.94012 ± 0.00024 | 0.988 ± 0.023 | 0.833
CCN(CC)CCNC(=O)c1cc(Cl)c(N)cc1OC [Metoclopramide monohydrochloride] | 0.868 ± 0.25 | 0.962 ± 0.015 | 0.944 ± 0.032 | 0.833
CNCCC=C1c2ccccc2CCc2ccccc21 [Nortriptyline hydrochloride] | 1.04 ± 0.35 | 0.9614 ± 0.0024 | 1.03 ± 0.011 | 0.833
CC[N+](C)(CC)CCOC(=O)C1c2ccccc2Oc2ccccc21 [Methantheline bromide] | 0.979 ± 0.45 | 0.996 ± 0.029 | 1.045 ± 0.0066 | 0.917

Structure (SMILES) | glomerular separation [1] | glomerular width [2] | pronephric angle neck segment [3] | fraction of imaged embryos annotated as normal kidney [4]
Cc1c(F)c(N2CCNC(C)C2)cc2c1c(=O)c(C(=O)O)cn2C1CC1 (centres undefined) [Grepafloxacin] | 0.897 ± 0.35 | 1.033 ± 0.0021 | 0.985 ± 0.013 | 0.75
c1ccc(CC2=NCCN2)cc1 [Tolazoline hydrochloride] | 0.955 ± 0.4 | 1.03 ± 0.053 | 0.949 ± 0.013 | 0.667
Cc1nc2n(c(=O)c1CCN1CCC(c3noc4cc(F)ccc34)CC1)CCCC2 [Risperidone] | 0.741 ± 0.16 | 1.04 ± 0.043 | 0.974 ± 0.021 | 1
CC[C@H](C)C(=O)O[C@H]1C[C@H](O)C=C2C=C[C@H](C)[C@H](CC[C@@H](O)C[C@@H](O)CC(=O)O)[C@H]21 [Pravastatin] | 1.12 ± 0.39 | 0.865 ± 0.051 | 1.03 ± 0.035 | 1
CCc1nn(CCCN2CCN(c3cccc(Cl)c3)CC2)c(=O)n1CCOc1ccccc1 [Nefazodone hydrochloride] | 0.987 ± 0.43 | 1.05 ± 0.061 | 0.989 ± 0.012 | 0.727
Cn1c(=O)c2c(ncn2CC2OCCO2)n(C)c1=O [Doxofylline] | 1.55 ± 0.87 | 0.971 ± 0.021 | 1.03 ± 0.03 | 0.917
CCCCCN(C)CCC(O)(P(=O)(O)O)P(=O)(O)O [Ibandronate sodium] | 0.837 ± 0.21 | 1.06 ± 0.025 | 0.981 ± 0.048 | 0.833
O=C(C1CCCCC1)N1CC(=O)N2CCc3ccccc3C2C1 (centres undefined) [Praziquantel] | 1.18 ± 0.28 | 1 ± 0.052 | 1.02 ± 0.057 | 0.545
COc1ccc2c(c1)c(CC(=O)O)c(C)n2C(=O)c1ccc(Cl)cc1 [Indomethacin] | 3.64 ± 1.7 | 0.781 ± 0.045 | 1.62 ± 0.03 | 0
N=C(N)NS(=O)(=O)c1ccc(N)cc1 [Sulfaguanidine] | 1.04 ± 0.35 | 0.979 ± 0.034 | 1.02 ± 0.036 | 0.833
CC1(C)NC(=O)N(c2ccc([N+](=O)[O-])c(C(F)(F)F)c2)C1=O [Nilutamide] | 1.14 ± 0.42 | 1.13 ± 0.035 | 0.945 ± 0.013 | 0.667
C[C@H](O)C(=O)Nc1c(I)c(C(=O)NC(CO)CO)c(I)c(C(=O)NC(CO)CO)c1I [Iopamidol] | 0.92 ± 0.3 | 0.9773 ± 0.007 | 1.01 ± 0.038 | 0.833
Cc1cc(C)nc(NS(=O)(=O)c2ccc(N)cc2)n1 [Sulfamethazine sodium salt] | 1.11 ± 0.43 | 1.08 ± 0.048 | 1.01 ± 0.031 | 0.917
OC(c1cc(C(F)(F)F)nc2c(C(F)(F)F)cccc12)C1CCCCN1 (centres undefined) [Mefloquine hydrochloride] | 1.17 ± 0.51 | 1.01 ± 0.019 | 1.017 ± 0.0068 | 0.667
C[C@@](Cc1ccc(O)c(O)c1)(NN)C(=O)O [Carbidopa] | 1.24 ± 0.38 | 1.0027 ± 0.00014 | 1.047 ± 0.0029 | 0.833
O=C(NCC(O)CO)c1c(I)c(C(=O)NCC(O)CO)c(I)c(N(CCO)C(=O)CO)c1I (centres undefined) [Ioversol] | 0.777 ± 0.33 | 1.07 ± 0.063 | 0.9813 ± 0.0048 | 0.833
O=c1oc2ccccc2c(O)c1Cc1c(O)c2ccccc2oc1=O [Dicumarol] | 0.799 ± 0.23 | 0.772 ± 0.025 | 1.14 ± 0.08 | 0.9
C#C[C@]1(OC(C)=O)CC[C@H]2[C@@H]3CCC4=CC(=NO)CC[C@@H]4[C@H]3CC[C@@]21CC (mixture of isomers) [Norgestimate] | 2.81 ± 1.2 | 0.858 ± 0.059 | 1.37 ± 0.015 | 0.0833
CCOCCn1c(N2CCCN(C)CC2)nc2ccccc21 [Emedastine] | 0.707 ± 0.16 | 0.979 ± 0.051 | 0.9917 ± 0.0031 | 0.917
